This note sets out measurements from article PMC10812921, “Transcriptional Coactivator BOB1 (OBF1, OCA-B) Modulates the Specificity of DNA Recognition by the POU-Domain Factors OCT1 and OCT2 in a Monomeric Configuration”.

Test [1] has as its target POU1 (OCT1 POU domain) (human, UniProt P14859 260-458). Briefly: EMSA-SELEX-seq; no BOB1; 20 mM Tris-HCl pH 7.6, 140 mM NaCl, 10% glycerol, 0.5 mM EDTA, 0.05% Triton X-100, 0.1 mg/mL BSA, 0.1 mg/mL poly(dI-dC), 5 mM DTT, room temperature, 20 min; high values mean tight binding. Conditions: protein: recombinant; dsDNA, one strand shown. Put shortly:
(§1)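 A double-stranded random 35-nt library (300 ng, PCR-amplified) was incubated with 30 ng tagged POU-domain protein, with or without 28 ng coactivator protein, in 20 μL Tris–HCl pH 7.6 binding buffer for 20 min at RT. The proteins had been expressed in E. coli BL21, purified under denaturing conditions and renatured. Complex bands from native 6% PAGE were eluted and PCR-amplified over four rounds, then sequenced on Illumina. For binding preference, the percentage of sequenced 8-mers matching a motif pattern was calculated.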
(In general: Mobility shift assays separate free from complexed probe on a gel.)

For test [2], the target named is T1, POU2 (OCT2 POU domain) (human, UniProt P09086 175-386).
T1 sequence: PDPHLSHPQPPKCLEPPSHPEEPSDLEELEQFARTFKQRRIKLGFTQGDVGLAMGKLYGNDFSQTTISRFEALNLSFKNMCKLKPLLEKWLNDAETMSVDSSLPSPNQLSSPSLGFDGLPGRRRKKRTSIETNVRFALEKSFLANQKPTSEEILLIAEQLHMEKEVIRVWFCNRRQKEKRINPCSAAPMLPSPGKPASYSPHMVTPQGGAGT
The description is as above. To be noted: protein: recombinant; dsDNA, one strand shown. Put shortly: as §1

Test [3] concerns the target POU1 (OCT1 POU domain);BOB1 (OBF1, OCA-B) (human;human, UniProt P14859;Q16633 260-458;1-256, |). The test can be described thus: EMSA-SELEX-seq; with BOB1 (ternary complex band); 20 mM Tris-HCl pH 7.6, 140 mM NaCl, 10% glycerol, 0.5 mM EDTA, 0.05% Triton X-100, 0.1 mg/mL BSA, 0.1 mg/mL poly(dI-dC), 5 mM DTT, room temperature, 20 min; high values mean tight binding. To be noted: protein: recombinant;recombinant; copies: 1;1; dsDNA, one strand shown. In short, it runs like this: as §1

For test [4], the target named is T2, POU2 (OCT2 POU domain);BOB1 (OBF1, OCA-B) (human;human, UniProt P09086;Q16633 175-386;1-256, |).
T2 sequence 1: T1 sequence
T2 sequence 2: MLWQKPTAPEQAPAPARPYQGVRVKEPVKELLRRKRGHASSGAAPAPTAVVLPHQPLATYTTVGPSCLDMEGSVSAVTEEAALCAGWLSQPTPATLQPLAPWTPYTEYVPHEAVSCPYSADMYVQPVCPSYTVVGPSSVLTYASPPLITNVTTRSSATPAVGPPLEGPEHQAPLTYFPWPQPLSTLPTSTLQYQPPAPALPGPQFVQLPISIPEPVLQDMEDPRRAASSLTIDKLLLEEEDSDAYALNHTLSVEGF
The description is as above. Conditions: protein: recombinant;recombinant; copies: 1;1; dsDNA, one strand shown. Put shortly: as §1

Sequence of POU1 (OCT1 POU domain) (P14859 260-458): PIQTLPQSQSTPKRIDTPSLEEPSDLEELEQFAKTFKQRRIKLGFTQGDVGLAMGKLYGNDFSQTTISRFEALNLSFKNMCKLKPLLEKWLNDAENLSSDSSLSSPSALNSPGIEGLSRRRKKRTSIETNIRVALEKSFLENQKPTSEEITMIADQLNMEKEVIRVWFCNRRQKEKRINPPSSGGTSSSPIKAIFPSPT

As to AAGTAAAC, the binding signal in test [1] was 0.0477 % of ANNNNAAN 8-mers; in test [2] it was 0.0489 % of ANNNNAAN 8-mers; in test [3], 0.0535 % of ANNNNAAN 8-mers; in test [4], 0.0487 % of ANNNNAAN 8-mers.
For ACGGAAAG the same measures were 0.0397 % of ANNNNAAN 8-mers, 0.0443 % of ANNNNAAN 8-mers, 0.0406 % of ANNNNAAN 8-mers and 0.0371 % of ANNNNAAN 8-mers.
For ATTGGAAC the same measures were 0.0313 % of ANNNNAAN 8-mers, 0.0426 % of ANNNNAAN 8-mers, 0.0304 % of ANNNNAAN 8-mers and 0.0388 % of ANNNNAAN 8-mers.
As to ACACGAAG, the binding signal in test [1] was 0.0206 % of ANNNNAAN 8-mers; in test [2], 0.0196 % of ANNNNAAN 8-mers; in test [3], 0.0176 % of ANNNNAAN 8-mers; in test [4], 0.0157 % of ANNNNAAN 8-mers.
For AGTCTAAT the same measures were 0.147 % of ANNNNAAN 8-mers, 0.166 % of ANNNNAAN 8-mers, 0.0761 % of ANNNNAAN 8-mers and 0.0958 % of ANNNNAAN 8-mers.
For ATGTCAAC the same measures were 0.0214 % of ANNNNAAN 8-mers, 0.023 % of ANNNNAAN 8-mers, 0.0273 % of ANNNNAAN 8-mers and 0.0215 % of ANNNNAAN 8-mers.
On to ACCGGAAA, for which the binding signal in test [1] is 0.0271 % of ANNNNAAN 8-mers; in test [2], 0.0236 % of ANNNNAAN 8-mers; in test [3], 0.0265 % of ANNNNAAN 8-mers; in test [4], 0.0281 % of ANNNNAAN 8-mers.
Take ACGTCAAA: the binding signal in test [1] is 0.0271 % of ANNNNAAN 8-mers; in test [2], 0.0178 % of ANNNNAAN 8-mers; in test [3] it was 0.0371 % of ANNNNAAN 8-mers; in test [4], 0.0173 % of ANNNNAAN 8-mers.
With AGAGGAAT, the binding signal was 0.0828 % of ANNNNAAN 8-mers in test [1], 0.115 % of ANNNNAAN 8-mers in test [2], 0.0652 % of ANNNNAAN 8-mers in test [3] and 0.0859 % of ANNNNAAN 8-mers in test [4].
In the case of AACAAAAC, the binding signal in test [1] was 0.0587 % of ANNNNAAN 8-mers; in test [2], 0.0409 % of ANNNNAAN 8-mers; in test [3] it was 0.0987 % of ANNNNAAN 8-mers; in test [4] it was 0.0636 % of ANNNNAAN 8-mers.
For ACCCCAAT the same measures were 0.0145 % of ANNNNAAN 8-mers, 0.0167 % of ANNNNAAN 8-mers, 0.0172 % of ANNNNAAN 8-mers and 0.019 % of ANNNNAAN 8-mers.
For AGAGTAAT the same measures were 0.0648 % of ANNNNAAN 8-mers, 0.0777 % of ANNNNAAN 8-mers, 0.0499 % of ANNNNAAN 8-mers and 0.0537 % of ANNNNAAN 8-mers.
Turning to ACTCCAAT, the binding signal was 0.0294 % of ANNNNAAN 8-mers in test [1], 0.0219 % of ANNNNAAN 8-mers in test [2], 0.0242 % of ANNNNAAN 8-mers in test [3] and 0.0231 % of ANNNNAAN 8-mers in test [4].
Regarding ATTGCAAC, the binding signal was 0.0256 % of ANNNNAAN 8-mers in test [1], 0.0178 % of ANNNNAAN 8-mers in test [2], 0.0195 % of ANNNNAAN 8-mers in test [3] and 0.0272 % of ANNNNAAN 8-mers in test [4].
For the sequence ACGAGAAA, the binding signal in test [1] is 0.0381 % of ANNNNAAN 8-mers; in test [2] it was 0.0437 % of ANNNNAAN 8-mers; in test [3], 0.0355 % of ANNNNAAN 8-mers; in test [4], 0.038 % of ANNNNAAN 8-mers.
Consider AGTCAAAG, for which the binding signal in test [1] was 0.116 % of ANNNNAAN 8-mers; in test [2], 0.0748 % of ANNNNAAN 8-mers; in test [3], 0.187 % of ANNNNAAN 8-mers; in test [4], 0.0966 % of ANNNNAAN 8-mers.
For AGAACAAC the same measures were 0.0153 % of ANNNNAAN 8-mers, 0.0132 % of ANNNNAAN 8-mers, 0.0125 % of ANNNNAAN 8-mers and 0.0239 % of ANNNNAAN 8-mers.
For AAAAGAAG the same measures were 0.0629 % of ANNNNAAN 8-mers, 0.076 % of ANNNNAAN 8-mers, 0.0679 % of ANNNNAAN 8-mers and 0.071 % of ANNNNAAN 8-mers.
Take AGCAGAAT: the binding signal in test [1] is 0.0435 % of ANNNNAAN 8-mers; in test [2] it was 0.0621 % of ANNNNAAN 8-mers; in test [3], 0.0511 % of ANNNNAAN 8-mers; in test [4] it was 0.0561 % of ANNNNAAN 8-mers.
For ACCATAAT the same measures were 0.082 % of ANNNNAAN 8-mers, 0.0967 % of ANNNNAAN 8-mers, 0.0367 % of ANNNNAAN 8-mers and 0.0495 % of ANNNNAAN 8-mers.
AACGTAAG: the binding signal in test [1] was 0.0301 % of ANNNNAAN 8-mers; in test [2] it was 0.0351 % of ANNNNAAN 8-mers; in test [3] it was 0.0336 % of ANNNNAAN 8-mers; in test [4], 0.0305 % of ANNNNAAN 8-mers.
Consider ACAGGAAC, for which the binding signal was 0.0244 % of ANNNNAAN 8-mers in test [1], 0.0265 % of ANNNNAAN 8-mers in test [2], 0.0222 % of ANNNNAAN 8-mers in test [3] and 0.0239 % of ANNNNAAN 8-mers in test [4].
As for AAATGAAC, the binding signal in test [1] is 0.115 % of ANNNNAAN 8-mers; in test [2], 0.102 % of ANNNNAAN 8-mers; in test [3], 0.11 % of ANNNNAAN 8-mers; in test [4], 0.141 % of ANNNNAAN 8-mers.
For AACATAAT the same measures were 0.134 % of ANNNNAAN 8-mers, 0.174 % of ANNNNAAN 8-mers, 0.0515 % of ANNNNAAN 8-mers and 0.071 % of ANNNNAAN 8-mers.
For AGCAGAAA the same measures were 0.0374 % of ANNNNAAN 8-mers, 0.0339 % of ANNNNAAN 8-mers, 0.0336 % of ANNNNAAN 8-mers and 0.0281 % of ANNNNAAN 8-mers.
With AGTGAAAC, the binding signal in test [1] was 0.0282 % of ANNNNAAN 8-mers; in test [2] it was 0.0178 % of ANNNNAAN 8-mers; in test [3], 0.0324 % of ANNNNAAN 8-mers; in test [4], 0.0206 % of ANNNNAAN 8-mers.
For AGCGCAAT the same measures were 0.0278 % of ANNNNAAN 8-mers, 0.0368 % of ANNNNAAN 8-mers, 0.0258 % of ANNNNAAN 8-mers and 0.0297 % of ANNNNAAN 8-mers.
For ATGAGAAG, the binding signal in test [1] is 0.0709 % of ANNNNAAN 8-mers; in test [2], 0.088 % of ANNNNAAN 8-mers; in test [3], 0.0652 % of ANNNNAAN 8-mers; in test [4], 0.0553 % of ANNNNAAN 8-mers.
As for AGCAAAAA, the binding signal in test [1] is 0.0831 % of ANNNNAAN 8-mers; in test [2], 0.0604 % of ANNNNAAN 8-mers; in test [3] it was 0.11 % of ANNNNAAN 8-mers; in test [4] it was 0.0644 % of ANNNNAAN 8-mers.
